An excerpt weighted towards active compounds, which were near 4.7% of everything screened.
D1 PAM = Potentiators of Human D1 Dopamine Receptor: qHTS; potentiation, % at 10 µM; D(1A) dopamine receptor (Homo sapiens), P21728; HEK293 TREx D1 cells, calcium flux, dopamine EC20 potentiation; 0.036% of 360,000 active; in the data active = potentiation above about 30%; note: 0% is about no effect
Target sequence (P21728 whole entry, looked up): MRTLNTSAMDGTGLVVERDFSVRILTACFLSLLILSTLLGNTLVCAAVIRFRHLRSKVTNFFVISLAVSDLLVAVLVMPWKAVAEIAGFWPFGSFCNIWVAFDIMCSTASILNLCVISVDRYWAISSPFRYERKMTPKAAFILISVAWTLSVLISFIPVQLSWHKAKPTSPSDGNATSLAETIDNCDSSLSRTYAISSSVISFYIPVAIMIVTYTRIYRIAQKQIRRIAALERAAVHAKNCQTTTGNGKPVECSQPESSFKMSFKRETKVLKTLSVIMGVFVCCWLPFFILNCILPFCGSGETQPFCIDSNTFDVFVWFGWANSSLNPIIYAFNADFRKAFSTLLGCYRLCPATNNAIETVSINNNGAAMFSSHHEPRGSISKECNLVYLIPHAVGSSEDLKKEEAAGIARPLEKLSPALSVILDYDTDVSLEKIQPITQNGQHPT
D1 antagonist = Antagonist of Human D 1 Dopamine Receptor: qHTS; 3.2% of 360,000 active; HEK293 TREx D1 cells, calcium flux, dopamine EC80; stronger effect = lower value; D(1A) dopamine receptor (Homo sapiens), P21728; activity change, negative = inhibition, % at 10 µM; in the data active = activity change below about -30%; note: % is set by controls: 0 for no effect and ±100 for the full control effect
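Cells carrying a force-coupled, tetracycline-inducible human D1 receptor report calcium flux. Each well gets a 10 s baseline, compound with 180 s monitoring, then an EC80 dopamine stimulus with a second 180 s kinetic read.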
TRHR enhancer = qHTS for Small Molecule Agonists and Allosteric Enhancers of Human TRH Receptor: Primary Screen for Enhancers; Thyrotropin-releasing hormone receptor (Homo sapiens), P34981; TRHR cells, fluo-8 calcium fluorescence, EC20 TRH enhancement; enhancement, % at 2 µM; 0.66% of 360,000 active; AID 493056, 2011; in the data active = enhancement above about 30%; note: 0% is about no effect
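Enhancer read-out: after compound pinning and an initial kinetic agonist-mode read, an EC20 of TRH (10 nM final) was injected and fluo-8 calcium signal (Ex 480/Em 530) followed at 1 s/cycle for 100 cycles in TRHR-expressing cells.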
D1 agonist = Allosteric Agonists of the Human D1 Dopamine Receptor: qHTS. HEK293 T-REx D1 cells, calcium flux, agonist mode. 1% of 360,000 active. activation, % at 2 µM; note: 0% is about no effect
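Inducible HEK293 T-REx D1 cells, force-coupled to calcium signalling, were plated at 4000 cells/well with tetracycline and held overnight at 30 C. After no-wash calcium dye loading, compound-evoked calcium rise over 180 s flagged agonists.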
TRHR agonist = qHTS for Small Molecule Agonists and Allosteric Enhancers of Human TRH Receptor: Primary Screen for Agonists. TRHR cells, calcium flux fluo-8, FDSS agonist mode. 0.18% of 360,000 active. Thyrotropin-releasing hormone receptor (Homo sapiens), P34981. activation, % at 2 µM; note: 0% is about no effect
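Read-out: compound-evoked intracellular calcium rise in TRHR cells, fluo-8 dye, kinetic FDSS fluorescence at 1 s/cycle following a 10-cycle baseline. Cells cultured overnight before dye loading (30 min–1.5 h, RT).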
Numbers without * were called inactive; · = no result given; ! = repeats disagree. Cut-off read from the data, not from the text of the source, unless noted: active = activation above about 30%; inactive = the rest.

SMILES	D1 PAM	D1 antagonist	TRHR enhancer	D1 agonist	TRHR agonist
CCc1ccc(NC(=O)c2cccc(N3CCCS3(=O)=O)c2)cc1	-6.6	-21.6	-0.4	1.2	-0.5
COc1ccc(C(=O)NCCc2sc(-c3cccc(F)c3)nc2C)cc1	1.4	0.5	-3.0	1.1	-0.7
O=C(NN=C1CCN(Cc2ccccc2)CC1)c1ccccc1O	-1.8	-30.9*	3.8	0.0	0.5
CN(CC(=O)Nc1ccc(F)cc1)C(=O)COc1ccccc1Cc1ccccc1	-2.8	-84.7*	-1.4	23.1	-0.8
Cc1ccc(C(=O)N/C(=C\c2cccc([N+](=O)[O-])c2)C(=O)OCN2C(=O)c3ccccc3C2=O)cc1	-0.3	-47.9*	-1.4	4.6	-1.9
CCOC(=O)N1CCN(C(=O)C(C)N(c2ccc(Oc3ccccc3)cc2)S(C)(=O)=O)CC1 (stereo not given)	-7.8	-4.0	-7.2	9.9	0.1
CC(Sc1ccccc1)C(=O)NCC(c1ccco1)N1CCCCC1 (stereo not given)	0.1	-2.3	-5.6	2.4	2.0
CCC(CC)C(=O)Nc1cccc(-c2ccc3nncn3n2)c1	-3.3	4.5	31.4*	0.7	4.9
CN(c1ccc(OCC(=O)OCC(=O)Nc2ccccc2)cc1)S(=O)(=O)c1cccs1	-5.4	-46.8*	6.3	21.1	-1.7
COc1ccc(OC)c(CNc2ncnc3onc(C)c23)c1	-1.7	4.2	17.7	-0.4	-0.8
S=C(NCCC(c1ccccc1)c1ccccc1)Nc1cccc(Cl)c1	-3.8	-48.5*	-2.2	3.2	-0.2
CCOC(=O)C(=CNc1cccc(N)n1)C(=O)OCC	-5.8	-23.0	0.7	1.3	-0.4
CCN1CCN(c2nc3c(C)cccn3c(=O)c2/C=C(\C#N)S(=O)(=O)c2ccccc2)CC1	-5.0	-13.1	11.0	2.0	0.8
CCCCN1CCCC1CNC(=O)c1cc(C#N)c2ccccc2c1OC (stereo not given)	-3.5	-41.1*	-1.6	4.3	0.2
CC(C)N=C(NC#N)SCC(=O)NC(C)(C)C	-5.2	9.6	-4.4	1.5	-0.3
O=C(COc1ccccc1)NCCc1csc(-c2ccc(Cl)cc2)n1	-2.5	-49.3*	2.4	13.7	-0.3
CC(=O)c1cccc(OCCN2C(=O)NC(C)(C)C2=O)c1	0.7	-30.1*	-6.2	-0.1	0.0
O=C(Nc1ccc(S(=O)(=O)NCc2ccccc2)cc1)c1ccccc1[N+](=O)[O-]	-6.9	-72.2*	0.7	15.9	1.7
Cc1cc(/C=C2\C(=N)N3N=C(c4ccco4)SC3=NC2=O)c(C)n1Cc1ccccc1	3.2	-39.1*	-13.8	37.6*	5.5
CC(C)(C)OC(=O)N1CCC(c2c(C(=O)Nc3ccc4c(c3)OCCO4)cnn2-c2ccccc2)CC1	-7.8	-30.3*	6.3	1.6	-0.1
CCN(CC)c1ccc(NC(=O)c2ccc(Br)o2)c(C)c1	-8.9	-1.2	8.2	34.6*	-0.4
CCCCn1c(=O)c2c(nc3n2CCCN3Cc2ccccc2)n(C)c1=O	-3.1	7.4	-0.9	9.8	-0.2
Cc1ccccc1Nc1nn2c(=O)c3ccc(C(=O)NCc4ccccc4)cc3nc2s1	-5.3	11.5	-0.1	-0.6	0.3
Cc1c(Cl)cccc1NC(=O)C(C)n1nc(C)c2c(C)n(-c3ccccc3)nc2c1=O (stereo not given)	-1.6	8.5	-3.0	1.5	-0.2
CCCCc1cc(=O)oc2cc(C)cc(OCC(=O)N3CCC(C(=O)O)CC3)c12	22.7	-4.4	-3.9	1.5	0.2
SMILES	D1 PAM	D1 antagonist	TRHR enhancer	D1 agonist	TRHR agonist
COc1cc(NC(=O)CN2CCN(c3ccc(F)cc3)CC2)cc(OC)c1	-0.7	-4.8	2.0	0.5	-1.0
O=C(Nc1ccc(Cl)c(Cl)c1)C1CCN(C(=O)c2ccco2)CC1	-18.1	2.3	-9.5	40.8*	-0.4
CN1CCN(CCOCCOc2ccc(Br)cc2Cl)CC1	-8.2	1.9	-2.0	4.9	1.0
S=C(Nc1ccc(Cl)cc1)NC1CC2CCC(C1)N2Cc1ccccc1 (stereo not given)	8.4	-42.7*	2.7	52.0*	6.7
CCOC(=O)c1c(NC(=O)c2ccc(S(=O)(=O)N(C)C3CCCCC3)cc2)sc2c1CCN(C(C)C)C2	-0.9	19.3	0.3	55.8*	31.5*
CCc1ccc(NC(=O)CSc2nc(CSc3ccc(C)cc3)cc(=O)[nH]2)cc1	-6.0	-3.7	-2.7	2.0	-0.1
COc1ccccc1NC(=O)C1CCCN(C(=O)Nc2ccc(F)cc2)C1 (stereo not given)	1.2	-81.5*	-0.8	0.3	-0.1
CN(c1cccc(NS(=O)(=O)c2ccccc2)c1)S(C)(=O)=O	-5.2	-37.1*	-3.2	3.2	-0.3
COc1ccc(N2CC(NC(=O)COc3ccc(F)cc3)CC2=O)cc1OC (stereo not given)	3.0	·	-0.7	86.0*	0.0
O=C(Nc1cccc(OCc2cc(=O)n3ccccc3n2)c1)Nc1cccc(C(F)(F)F)c1	-2.6	-10.3	-1.4	2.4	0.4
O=C(O)CCc1nc2ccccc2n(CCc2ccccc2)c1=O	-0.7	-14.2	2.2	1.0	-0.4
O=C(NCc1ccccc1Cl)c1ccc2c(c1)NC(=O)C(CS(=O)(=O)Cc1ccc(F)cc1Cl)N2 (stereo not given)	0.1	-19.5	3.4	-3.0	0.5
COc1ccc(C(=O)NCC(c2ccco2)S(=O)(=O)c2cccs2)cc1 (stereo not given)	-3.2	·	-5.3	-0.5	0.2
Cc1cccc(NC(=S)NCc2ccc3c(c2)OCO3)c1C	0.4	3.6	1.1	-0.7	0.1
CCN1CCN(c2oc(-c3ccc(COc4ccccc4C)o3)nc2C#N)CC1	1.7	-3.4	2.1	-3.1	-2.1
COc1cc(Cl)c(C)cc1NC(=O)CCCN1C(=O)C(c2ccccc2)Oc2cccnc21 (stereo not given)	-7.3	-13.0	-5.6	4.7	-1.0
COc1cccc(CNC(=O)Cn2c(=O)n3nc(-c4cccc(C)c4)nc3c3ccccc32)c1	0.9	·	2.7	-4.5	0.1
COCCn1c(/C=C/c2ccccc2)nc2ccccc21	-2.7	-33.8*	5.9	-1.0	-1.9
CC(=O)c1ccc(N2CCN(C(=O)C3CCN(S(=O)(=O)c4c(C)noc4/C=C/c4ccccc4F)CC3)CC2)cc1	-0.3	-4.0	-9.4	3.3	-0.1

Source: PubChem BioAssay
